Screening results as filed in PubChem BioAssay.
Most compounds without a hit are left out; they make up all but 8% or so of the library.
VP16 counter: VP16 counterscreen qHTS for inhibitors of ROR gamma transcriptional activity | Drosophila S2 Gal4-VP16 UAS-luciferase, luminescence, 20 h | Potency, µM (highest dose often 53.6 µM), for inactives: at the top dose activity, negative = inhibition, hits mostly inhibitors | actives 3.5% (n = 310,000);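 also: Gal4-VP16 expression switched on by copper sulfate through the metallothionein promoter; potency is read from the fitted curve at half-maximal effect; nearly all actives have a fitted effect of over 50% in size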
TSHR antag: Antagonists of the Thyroid Stimulating Hormone Receptor: HTS campaign. actives 0.2% (n = 330,000). TSHR-expressing cells, TSH-stimulated cAMP HTRF, 2 h; stronger effect = lower value. activity change, negative = inhibition, % at 11.5 µM. Thyrotropin receptor (Homo sapiens), P16473;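 active = activity change below a set negative limit, meaning inhibition stronger than a set level, cut at about -70% in these data; inconclusive = activity change between two set negative limits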
Target sequence (P16473 whole entry, looked up): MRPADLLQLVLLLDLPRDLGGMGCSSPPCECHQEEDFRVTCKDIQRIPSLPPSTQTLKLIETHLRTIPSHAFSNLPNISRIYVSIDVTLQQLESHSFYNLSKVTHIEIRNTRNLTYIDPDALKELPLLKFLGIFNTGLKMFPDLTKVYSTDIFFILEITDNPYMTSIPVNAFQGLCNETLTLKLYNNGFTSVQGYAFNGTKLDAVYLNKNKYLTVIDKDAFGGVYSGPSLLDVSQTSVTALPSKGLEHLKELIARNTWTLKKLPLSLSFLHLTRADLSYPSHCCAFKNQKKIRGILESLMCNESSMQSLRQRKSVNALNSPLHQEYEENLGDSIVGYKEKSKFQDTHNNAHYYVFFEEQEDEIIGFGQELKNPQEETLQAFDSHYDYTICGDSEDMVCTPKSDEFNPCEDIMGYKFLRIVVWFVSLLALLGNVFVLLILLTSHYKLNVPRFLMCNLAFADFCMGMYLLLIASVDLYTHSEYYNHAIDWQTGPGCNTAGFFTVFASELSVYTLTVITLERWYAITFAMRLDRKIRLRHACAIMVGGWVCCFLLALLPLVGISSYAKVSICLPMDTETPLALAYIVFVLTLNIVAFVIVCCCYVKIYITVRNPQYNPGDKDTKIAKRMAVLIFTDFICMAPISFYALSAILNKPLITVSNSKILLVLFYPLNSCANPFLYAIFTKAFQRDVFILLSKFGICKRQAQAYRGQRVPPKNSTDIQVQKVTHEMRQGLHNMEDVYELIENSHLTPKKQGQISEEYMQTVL
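Cell-based HTRF cAMP assay; TSHR cells + compound, TSH EC80 (4nM final), 2 h, 37 deg C. Lysis with anti-cAMP cryptate and cAMP-d2, 30 min RT, read 665/620 nm.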
RORgamma inh: qHTS for inhibitors of ROR gamma transcriptional activity; Nuclear receptor ROR-gamma (Mus musculus), P51450; Drosophila S2 Gal4-RORgamma UAS-luciferase reporter, 20 h; Potency, µM (series often up to 53.6 µM), for the others: at the top dose activity change, negative = inhibition, hits mostly inhibitors; actives 5.4% (n = 310,000); also: potency is read from the fitted curve at half-maximal effect; nearly all actives have a fitted effect of over 60% in size
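Stably transfected Drosophila Schneider cells are the test system, with ROR gamma fused to Gal4 and luciferase under UAS control; luminescence is read after 20 hr of 700 uM copper sulfate induction at ambient temperature.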
Coupling enz: qHTS Assay for Inhibitors of Fructose-1,6-bisphosphate Aldolase from Giardia Lamblia: Coupling assay counterscreen; actives 0.67% (n = 290,000); activity change, negative = inhibition, % at 58.2 µM, hits read low; coupling enzyme system counterscreen, AmpLite Red fluorescence; in the data active = activity change below about -30%
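First, compound is pin-transferred into glyceraldehyde-3-phosphate coupling-enzyme reagent at 57.5 uM final and held 10 min at RT. Next, substrate, coupling system and AmpLite Red are added. After 20 min RT, fluorescence (525/598 nm) is read.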
ELG1 repair inh: qHTS screen for small molecules that inhibit ELG1-dependent DNA repair in human embryonic kidney (HEK293T) cells expressing luciferase-tagged ELG1; actives 2.3% (n = 330,000); Potency, µM (doses to about 46.1 µM), without a hit: at the highest dose activity change, negative = inhibition, usual class: inhibitors; HEK293T ELG1-luciferase reporter, luminescence, 16 h; DNA damage induced by 5-fluorouridine; also: potency is read from the fitted curve at half-maximal effect; nearly all actives have a fitted effect of over 55% in size
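In this reporter screen, reduction of luminescence relative to DMSO vehicle indicated activity. Compounds and 5-fluorouridine were added together to 2,000 cells per well, incubated for 16 hr at 37 °C, then developed with ONE-Glo.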
* marks the source's active call; other numbers are inactive results; [ ] = dose if it differs, or a comment. Unless noted, calls follow the shape of the dose curve; as a rule, active = well fitted curve in the direction sought with a large enough effect; inconclusive = small, poorly fitted or top-dose-only effect, or another doubt; inactive = no such curve, though single readings can be large; an effect the other way counts as inactive or inconclusive. % is scaled to controls: 0 for no effect and ±100 for the full control effect.

`CC(C)c1ccc(NC(=S)N2CCN(S(=O)(=O)c3ccccc3)CC2)cc1` gave VP16 counter inconclusive, TSHR antag 2, RORgamma inh 11µM* and ELG1 repair inh 0%.
`COC(=O)[C@@]1(Cc2ccc(OC)cc2)[C@H]2c3cc(C(=O)N4CCCC4)n(CCc4c[nH]c5ccc(OC)cc45)c3C[C@H]2CN1C(=O)c1ccccc1` gave VP16 counter -9%, RORgamma inh 23% and Coupling enz -2.
For C=CCOC(=O)C1=C(C)OC(N)=C(C#N)C1c1c(C)nn(-c2ccccc2)c1Cl (stereo not given) the results were VP16 counter 2%, TSHR antag -8, RORgamma inh 5%, Coupling enz -12 and ELG1 repair inh 1%.
For COc1ccc2oc(=O)c(-c3csc(Nc4ccc(O)cc4)n3)cc2c1 the results were VP16 counter inconclusive, TSHR antag -26, RORgamma inh inconclusive, Coupling enz -5 and ELG1 repair inh 9.2µM*.
Screening COc1cccc(N2CCN(c3ncnc4c3cnn4-c3ccc(C)cc3C)CC2)c1 returned VP16 counter -13%, TSHR antag -93*, RORgamma inh 36%, Coupling enz -4 and ELG1 repair inh 3.3µM*.
COc1cc(SC#N)ccc1N=Cc1c(C)[nH]n(-c2ccc(Cl)cc2)c1=O was read as VP16 counter 5.6µM*, TSHR antag -18, RORgamma inh 5.6µM*, Coupling enz 3 and ELG1 repair inh inconclusive.
`CCc1nc(SCC(=O)Nc2nnc(CC)s2)c2c(=O)n(C)c(=O)n(C)c2n1` gave VP16 counter inconclusive, TSHR antag 10, RORgamma inh 36% and ELG1 repair inh 16µM*.
For CSCC[C@H](NC(=O)[C@H](Cc1ccccc1)NC(=O)[C@H](Cc1cnc[nH]1)NC(=O)CNC(=O)[C@@H](NC(=O)[C@H](C)NC(=O)[C@H](Cc1c[nH]c2ccccc12)NC(=O)[C@H](CCC(N)=O)NC(=O)[C@@H]1CCCN1C(=O)[C@@H](NC(=O)[C@@H]1CCC(=O)N1)C(C)C)C(C)C)C(N)=O the results were VP16 counter 13%, RORgamma inh 2% and Coupling enz 2.
`COC(=O)[C@H](CC(C)C)NC(=O)c1ccc(NC[C@@H](N)CS)cc1-c1cccc2ccccc12` gave VP16 counter -26%, RORgamma inh -8% and Coupling enz -3.
Screening Cc1ccc(C#N)c(SCC(=O)Nc2nccs2)n1 returned VP16 counter 6%, TSHR antag -2, RORgamma inh -1%, Coupling enz -1 and ELG1 repair inh inconclusive.
CCn1ccc(=N)cc1 was read as VP16 counter 16µM*, TSHR antag -10, RORgamma inh 5%, Coupling enz 0 and ELG1 repair inh 5%.
Screening CCOc1ccc(-n2nc3ccc(N)cc3n2)cc1 returned VP16 counter -27%, TSHR antag 8, RORgamma inh -38%, Coupling enz 3 and ELG1 repair inh inconclusive.
Screening CCc1cc(-c2n[nH]c(=S)n2C(C)c2ccccc2)cs1 (stereo not given) returned VP16 counter -74%, TSHR antag 1, RORgamma inh -83%, Coupling enz -4 and ELG1 repair inh -5%.
COc1cc(OC)c2c(c1Cl)O[C@@]1(C2=O)[C@H](C)CC(=O)C[C@@H]1OC was read as VP16 counter -5%[17 µM], RORgamma inh -21%[16.9 µM] and Coupling enz 1.
`O=C(N/N=C/c1c[nH]c2ccccc12)c1cc(Br)ccc1O` gave VP16 counter 7.9µM*, TSHR antag 0, RORgamma inh 5.6µM*, Coupling enz -2 and ELG1 repair inh 20%.
`O=C(Nc1cccc(NC(=O)c2ccc(-c3cccc(Br)c3)o2)c1)c1ccco1` gave VP16 counter -11%, TSHR antag -12, RORgamma inh inconclusive, Coupling enz 4 and ELG1 repair inh 9.2µM*.
For Cc1cc(C(=O)CSc2nnnn2C)c(C)n1-c1ccc2c(c1)OCCO2 the results were VP16 counter -15%, TSHR antag -3, RORgamma inh 51%, Coupling enz -45* and ELG1 repair inh inconclusive.
`CCn1c(C(=O)O)c(CC(=O)Nc2cccc(C(F)(F)F)c2)c2ccccc21` gave VP16 counter 1%, TSHR antag -11, RORgamma inh -13%, Coupling enz -3 and ELG1 repair inh inconclusive.
`O=S(=O)(Nc1ncccn1)c1ccc(NC(=S)NCCc2ccc(Cl)cc2)cc1` gave VP16 counter -14%, TSHR antag -7, RORgamma inh 7%, Coupling enz 0 and ELG1 repair inh 2%.
O=C(Nc1nnc(-c2ccncc2)o1)c1ccccc1 was read as VP16 counter 5µM*, TSHR antag 6, RORgamma inh 3.2µM*, Coupling enz 1 and ELG1 repair inh -4%.
`Cc1cccc(N2CCN(C(=O)Cn3sc4nc(C)cc(C)c4c3=O)CC2C)c1` (stereo not given) gave VP16 counter 13µM*, TSHR antag -5, RORgamma inh 7.1µM*, Coupling enz 3 and ELG1 repair inh 0%.
For Cc1ccc(NC(=S)N/N=C/c2ccc([N+](=O)[O-])s2)cc1 the results were VP16 counter 16µM*, TSHR antag -1, RORgamma inh 7.1µM*, Coupling enz -5 and ELG1 repair inh 0%.
Screening Cc1cc(C)n(-c2nc3ccccc3[nH]c2=O)n1 returned VP16 counter -11%, TSHR antag -8, RORgamma inh -35%, Coupling enz -1 and ELG1 repair inh -2%.
Screening COc1cc(C=O)ccc1OCC(=O)N1CCCC1 returned VP16 counter -12%, TSHR antag -5, RORgamma inh 0%, Coupling enz 0 and ELG1 repair inh 0%.
For COc1cc(C(=O)N/N=C(\C)Cc2ccccc2)cc(OC)c1OC the results were VP16 counter -4%, TSHR antag 14, RORgamma inh inconclusive, Coupling enz 1 and ELG1 repair inh inconclusive.
For CCCOc1ccc(S(=O)(=O)NCCCN2CCOCC2)c2ccccc12 the results were VP16 counter -27%, TSHR antag 17, RORgamma inh 10µM*, Coupling enz 0 and ELG1 repair inh -13%.
For COC(=O)C/C=C\[C@@H](C)[C@@H](/C=N\O[C@@H](C)CN1CCCCc2nc(C)c(C)cc21)NS(=O)(=O)c1ccc(C)cc1 the results were VP16 counter 5%[10 µM], RORgamma inh -2%[10 µM] and Coupling enz 2.
Screening N/C(=N\OC(=O)c1cccc([N+](=O)[O-])c1)c1ccccn1 returned VP16 counter -12%, TSHR antag -10, RORgamma inh inconclusive, Coupling enz 0 and ELG1 repair inh inconclusive.
O=C(CNC(=O)c1ccccc1)N=Nc1c(O)[nH]c2ccc(Br)cc12 was read as VP16 counter inconclusive, TSHR antag -5, RORgamma inh -41%, Coupling enz 1 and ELG1 repair inh -4%.
Cn1ccnc1C(O)(c1nnc(-c2ccccc2)o1)C(F)(F)F (stereo not given) was read as VP16 counter inconclusive, TSHR antag 1, RORgamma inh 7.1µM*, Coupling enz 0 and ELG1 repair inh inconclusive.
